Measured values as given in PubChem BioAssay.
Calls of active or inactive are those of the source.

Experiments:
[1] = optical density shifts of acrAB sulA E. coli – strain DRC41, OD650, 48 h, E. coli filamentation inducer project, primary screen (AID 1152); details: higher = more signal, called active from +8 up or from −8 down;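 further: E. coli MC1000 strain DRC41 lacking acrAB efflux pump and sulA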
[2] = probe aLefty1 binding on compound microarray – biochemical, small-molecule microarray, 635/667 nm fluorescence, primary screen (AID 1153); details: higher = more signal;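 further: score merges spot fluorescence with signal-to-noise ratio from the scanned slide images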
[3] = plasmodial surface anion channel blockers, osmotic lysis – cell-based, P. falciparum Indochina, OD700, 1 h, primary screen (AID 1154); details: P. falciparum Indochina infected RBC osmotic lysis, higher = more signal, called active from +8 up or from −8 down
[4] = plasmodial surface anion channel blockers, osmotic lysis – cell-based, P. falciparum Indochina, OD700, 2 h, primary screen (AID 1155);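 further: lysis reports solute entry through the parasite surface anion channel PSAC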; details: P. falciparum Indochina infected erythrocytes, higher = more signal, called active from +8 up or from −8 down
[5] = changes in parasitized red cell lysis, either direction – P. falciparum Indochina, OD700, 3 h, PSAC antagonist project, primary screen (AID 1156); details: P. falciparum-infected erythrocytes, osmotic lysis, higher = more signal, called active from +8 up or from −8 down
[6] = plasmodial surface anion channel blockers, osmotic lysis – cell-based, P. falciparum Indochina, OD700, 18 h, primary screen (AID 1157); details: P. falciparum Indochina infected erythrocytes, osmotic lysis OD700, 18 h; higher = more signal, called active from +8 up or from −8 down
[7] = S6 kinase pathway phospho-S6 level changes – cell-based, A549, cytoblot, luminescence, serum-stimulated, primary screen (AID 1158); details: 5 h, higher = more signal;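 further: serum-stimulated A549 lung adenocarcinoma cells; signal is phosphorylated S6 detected by cytoblot immunostaining with HRP secondary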
[8] = biological target: NADPH oxidase 2 (Homo sapiens) (UniProt P04839); assay: compounds shifting NOX2 Amplex Red fluorescence – cell-based, HEK293-NOX2, PMA-stimulated, NOX inhibitor project, primary screen (AID 1159); details: 45 min, higher = more signal, called active from +8 up or from −8 down; further: test concentration not given here
[9] = biological target: NADPH oxidase 4 (Homo sapiens) (UniProt Q9NPH5); assay: compounds shifting NOX4 Amplex Red fluorescence – cell-based, HEK293-NOX4, tetracycline-induced, NOX inhibitor project, primary screen (AID 1160); details: HEK293-NOX4, Amplex Red H2O2 fluorescence, 45 min; higher = more signal, called active from +8 up or from −8 down
[10] = biological target: NADPH oxidase 5 (Homo sapiens) (UniProt Q96PH1); assay: compounds shifting NOX5 Amplex Red fluorescence – cell-based, HEK293-NOX5, NOX inhibitor project, primary screen (AID 1161); details: HEK293-NOX5, ionomycin, 45 min, higher = more signal
[11] = compound effects on lung adenocarcinoma cell viability – A549, calcein-AM fluorescence, 48 h, basal, profiling panel (AID 1162); details: higher = more signal; further: test concentration not given here
[12] = compound effects on differentiated 3T3-L1 adipocyte viability – cell-based, 3T3-L1 adipocytes, calcein-AM fluorescence, 48 h, basal, profiling panel (AID 1163); details: 3T3-L1 adipocytes viability, higher = more signal; further: test concentration not given here
[13] = compound effects on hepatocellular carcinoma cell viability – HepG2, calcein-AM fluorescence, 48 h, basal, profiling panel (AID 1164); details: higher = more signal; further: test concentration not given here
[14] = compound effects on multiple myeloma cell viability – MM1S, calcein-AM fluorescence, 48 h, basal, profiling panel (AID 1165); details: higher = more signal;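 further: viability of MM1S multiple myeloma cells under basal unstimulated conditions; test concentration not given here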
[15] = calcein-AM signal in unstimulated myeloma cells – cell-based, calcein-AM fluorescence, 48 h, PK04 Diversity Set, profiling panel (AID 1166); details: RPMI8226 myeloma viability, higher = more signal;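 further: cells grown under basal conditions without added stimulus; test concentration not given here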
[16] = JC-1 mitochondrial signal, unstimulated HepG2 cells – cell-based, JC-1 fluorescence, 24 h, 100 nL compound, profiling panel (AID 1167); details: HepG2 mitochondrial potential, higher = more signal; further: test concentration not given here
[17] = JC-1 mitochondrial signal, unstimulated adipocytes – cell-based, JC-1 fluorescence, 3T3-L1 adipocytes, 24 h, 100 nL compound, profiling panel (AID 1168); details: JC-1 mitochondrial fluorescence, higher = more signal, called active from +8 up or from −8 down; further: test concentration not given here
[18] = JC-1 mitochondrial signal, unstimulated myeloma cells – cell-based, JC-1 fluorescence, RPMI8226, 24 h, 100 nL compound, profiling panel (AID 1169); details: JC-1 mitochondrial potential fluorescence, higher = more signal; further: test concentration not given here
[19] = JC-1 mitochondrial signal, unstimulated MM1S myeloma – cell-based, JC-1 fluorescence, 24 h, 100 nL compound, profiling panel (AID 1170); details: MM1S mitochondrial potential, higher = more signal; further: test concentration not given here
[20] = resazurin metabolic signal in A549 cells – cell-based, resazurin fluorescence, 24 h, PK04 Diversity Set, profiling panel (AID 1171); details: A549 viability, higher = more signal, called active from +8 up or from −8 down; further: test concentration not given here

Sequence of NADPH oxidase 4 (Homo sapiens) (Q9NPH5 whole entry, looked up): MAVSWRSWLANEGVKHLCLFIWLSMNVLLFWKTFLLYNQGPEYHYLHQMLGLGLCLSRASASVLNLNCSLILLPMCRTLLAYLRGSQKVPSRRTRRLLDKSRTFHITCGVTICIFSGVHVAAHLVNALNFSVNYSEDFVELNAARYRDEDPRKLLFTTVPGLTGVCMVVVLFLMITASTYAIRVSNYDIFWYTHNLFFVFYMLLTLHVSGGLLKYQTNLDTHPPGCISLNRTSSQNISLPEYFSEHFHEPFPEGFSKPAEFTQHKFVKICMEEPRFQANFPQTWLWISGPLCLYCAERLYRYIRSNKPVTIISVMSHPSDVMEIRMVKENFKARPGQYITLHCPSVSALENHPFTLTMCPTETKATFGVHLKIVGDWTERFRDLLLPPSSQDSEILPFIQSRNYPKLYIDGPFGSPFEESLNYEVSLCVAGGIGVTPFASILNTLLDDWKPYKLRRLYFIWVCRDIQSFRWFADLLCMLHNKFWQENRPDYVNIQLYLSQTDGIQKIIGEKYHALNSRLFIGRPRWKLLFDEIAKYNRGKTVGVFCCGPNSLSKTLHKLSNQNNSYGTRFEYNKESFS
Sequence of NADPH oxidase 2 (Homo sapiens) (P04839 whole entry, looked up): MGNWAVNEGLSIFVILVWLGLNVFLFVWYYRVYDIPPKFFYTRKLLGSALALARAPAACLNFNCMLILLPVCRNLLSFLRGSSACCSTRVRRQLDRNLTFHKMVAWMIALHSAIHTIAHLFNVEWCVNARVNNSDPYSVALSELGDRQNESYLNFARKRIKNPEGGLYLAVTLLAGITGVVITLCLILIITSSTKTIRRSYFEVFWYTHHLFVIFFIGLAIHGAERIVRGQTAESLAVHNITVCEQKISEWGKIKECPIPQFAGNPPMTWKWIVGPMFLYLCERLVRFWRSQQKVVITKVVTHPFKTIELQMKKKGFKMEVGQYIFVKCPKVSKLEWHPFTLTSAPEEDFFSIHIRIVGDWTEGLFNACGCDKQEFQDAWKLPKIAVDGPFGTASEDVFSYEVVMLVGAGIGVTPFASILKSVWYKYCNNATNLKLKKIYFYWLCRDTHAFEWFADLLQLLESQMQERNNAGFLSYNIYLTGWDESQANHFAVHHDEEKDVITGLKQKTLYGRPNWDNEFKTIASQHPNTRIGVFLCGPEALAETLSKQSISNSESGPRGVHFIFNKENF
Sequence of NADPH oxidase 5 (Homo sapiens) (Q96PH1 whole entry, looked up): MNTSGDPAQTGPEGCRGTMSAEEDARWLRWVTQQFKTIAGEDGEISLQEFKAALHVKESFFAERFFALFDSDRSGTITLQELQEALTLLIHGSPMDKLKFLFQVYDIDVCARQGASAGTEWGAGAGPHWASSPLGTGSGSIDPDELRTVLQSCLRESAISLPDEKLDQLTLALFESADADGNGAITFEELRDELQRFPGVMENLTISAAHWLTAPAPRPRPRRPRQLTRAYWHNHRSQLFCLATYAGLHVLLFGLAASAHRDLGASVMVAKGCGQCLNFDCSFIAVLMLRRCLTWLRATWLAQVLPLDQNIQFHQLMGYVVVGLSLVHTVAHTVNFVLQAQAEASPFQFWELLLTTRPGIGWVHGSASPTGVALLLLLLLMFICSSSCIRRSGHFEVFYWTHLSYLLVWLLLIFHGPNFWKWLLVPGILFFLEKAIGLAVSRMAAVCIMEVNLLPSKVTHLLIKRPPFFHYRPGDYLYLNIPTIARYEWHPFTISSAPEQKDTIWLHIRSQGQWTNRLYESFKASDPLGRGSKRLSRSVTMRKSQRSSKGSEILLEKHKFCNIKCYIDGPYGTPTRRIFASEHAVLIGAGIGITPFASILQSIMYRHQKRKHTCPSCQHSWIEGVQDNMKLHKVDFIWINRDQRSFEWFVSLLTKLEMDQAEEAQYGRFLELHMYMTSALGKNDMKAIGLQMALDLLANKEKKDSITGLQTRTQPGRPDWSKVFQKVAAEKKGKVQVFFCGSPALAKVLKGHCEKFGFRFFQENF

Compound | z-score [1] | composite z-score [2] | z-score [3] | z-score [4] | z-score [5] | z-score [6] | z-score [7] | z-score [8] | z-score [9] | z-score [10] | z-score [11] | z-score [12] | z-score [13] | z-score [14] | z-score [15] | z-score [16] | z-score [17] | z-score [18] | z-score [19] | z-score [20]
C=CCNC(=O)[C@@H]1[C@H]2C(=O)O[C@H](c3ccccc3)[C@H](c3ccccc3)N2[C@H](c2ccc(O)cc2)[C@@]12C(=O)N(C(=O)OCCOC)c1ccc(C#CCCO)cc12 | -0.181 (inactive) | 0.0911 | 2.22 (inactive) | 0.517 (inactive) | 0.0855 (inactive) | 0.121 (inactive) | 0.0918 | 0.982 (inactive) | 0.194 (inactive) | 1.06 | 2.21 | 1.14 | 0.723 | -0.824 | 0.262 | -0.707 | 0.152 (inactive) | -0.15 | -0.839 | 0.292 (inactive)
O=C1OCC=C[C@H]2OC34C=CCN(c5ccc6ccccc6c5)C(=O)[C@H]3N(CCCCCO)C(=O)[C@@H]4[C@@H]12 (stereo not given in full) | -0.186 (inactive) | 0.407 | 2.04 (inactive) | 0.132 (inactive) | 1 (inactive) | 0.162 (inactive) | -0.798 | 1.57 (inactive) | 0.056 (inactive) | 2.93 | -0.381 | -0.0217 | -1.08 | 0.589 | 0.0725 | -0.913 | -0.436 (inactive) | -0.0765 | 0.313 | -1.01 (inactive)
O=C(CS)NCCCCCCNC(=O)[C@@H]1C[C@@H]2C(=O)NCC(=O)N2[C@@H]1c1ccc(O)cc1 | 1.58 (inactive) | 0.0341 | 2.54 (inactive) | -0.164 (inactive) | 1.62 (inactive) | -1.41 (inactive) | 2.85 | 0.266 (inactive) | 0.147 (inactive) | 1.51 | 0.622 | 0.182 | 0.435 | 0.21 | 1.06 | 0.677 | 0.138 (inactive) | 0.391 | -0.386 | -0.746 (inactive)
COCCOC(=O)N1C(=O)[C@@]2(c3cc(C#CCCO)ccc31)[C@H](C(N)=O)[C@H]1C(=O)O[C@H](c3ccccc3)[C@H](c3ccccc3)N1[C@@H]2c1ccc(OCCO)cc1 | -0.138 (inactive) | 0.157 | 23.4 (active) | 5.49 (inactive) | 1.88 (inactive) | 1.3 (inactive) | 0.388 | 1.78 (inactive) | 1.1 (inactive) | 0.785 | 0.518 | 0.0809 | 0.325 | -0.971 | -0.859 | -1.78 | 0.959 (inactive) | -0.505 | -0.0622 | -0.0958 (inactive)
COCCOC(=O)N1C(=O)[C@@]2(c3cc(C#CCC(C(=O)OC)C(=O)OC)ccc31)[C@H](c1ccc(O)cc1)N1[C@H](c3ccccc3)[C@H](c3ccccc3)OC(=O)[C@H]1[C@@H]2C(=O)NC[C@H](O)c1ccccc1 | 1.47 (inactive) | -0.159 | 1.67 (inactive) | 0.223 (inactive) | -5.49 (inactive) | -0.0973 (inactive) | -0.158 | 1.72 (inactive) | 0.876 (inactive) | 1.32 | -0.61 | 0.0453 | -0.0754 | -1.92 | -4.3 | -0.689 | -1.16 (inactive) | -1.08 | -0.91 | 0.691 (inactive)
COCC1=C2[C@@H](CCc3ccccc3)OB(O)C[C@@H]2[C@@H]2C(=O)N(C)C(=O)[C@@H]2C1 | -0.801 (inactive) | 0.0355 | 1.4 (inactive) | -0.301 (inactive) | -0.793 (inactive) | -0.015 (inactive) | -0.1 | -0.116 (inactive) | 0.762 (inactive) | 0.217 | -0.0482 | -0.184 | -0.187 | -0.145 | -0.126 | -1.54 | 0.176 (inactive) | -0.0658 | -0.239 | -0.425 (inactive)
C=C[C@@H](OC)[C@H](OC(=O)Nc1ccc(SC)cc1)c1ccc(OCCO)cc1 | -3.28 (inactive) | 0.137 | 26.7 (active) | 16.4 (active) | 2.11 (inactive) | 1.78 (inactive) | 0.285 | 0.403 (inactive) | 0.357 (inactive) | 0.00434 | -0.568 | 0.222 | -0.587 | -2.08 | -1.56 | -2.68 | 0.286 (inactive) | -0.151 | -0.333 | -0.285 (inactive)
C[C@@]12COC[C@]13C=C(Br)[C@H](C2)[C@@]1(CO1)C3=O | -0.745 (inactive) | -0.0003 | -0.526 (inactive) | -0.0824 (inactive) | -0.347 (inactive) | -0.161 (inactive) | -0.788 | 0.51 (inactive) | 0.527 (inactive) | 0.119 | 0.109 | -0.245 | -0.318 | -1.75 | -0.31 | -1.47 | -0.24 (inactive) | 0.253 | -1.12 | -0.557 (inactive)
